From PubChem BioAssay AID652115 (Broad Institute, 2013) come the findings set out here.

The campaign covered roughly 330,000 compounds. About 3,800 (1.2%) were called active. The list comes from a sample in which actives are over-represented; it also holds similar structures and randomly drawn compounds. Unmarked numbers belong to inactive results. Cut-off read from the data, not from the text of the source: active = inhibition above about 15%; inconclusive = no clear call, values can overlap the other calls; inactive = below that.

The target of this experiment is NAD-dependent protein deacylase sirtuin-5, mitochondrial (Homo sapiens) (UniProt Q9NXA8). Put plainly: blockers of sirtuin-5 deacylase activity – biochemical, fluorescence imaging, single point, set 5, primary screen (AID 652115). The following applies: Purified SirT5, succinyl-peptide AMC, trypsin-coupled fluorescence; at 15 µM; hits give high values.
Sequence of NAD-dependent protein deacylase sirtuin-5, mitochondrial (Homo sapiens) (Q9NXA8 whole entry, looked up): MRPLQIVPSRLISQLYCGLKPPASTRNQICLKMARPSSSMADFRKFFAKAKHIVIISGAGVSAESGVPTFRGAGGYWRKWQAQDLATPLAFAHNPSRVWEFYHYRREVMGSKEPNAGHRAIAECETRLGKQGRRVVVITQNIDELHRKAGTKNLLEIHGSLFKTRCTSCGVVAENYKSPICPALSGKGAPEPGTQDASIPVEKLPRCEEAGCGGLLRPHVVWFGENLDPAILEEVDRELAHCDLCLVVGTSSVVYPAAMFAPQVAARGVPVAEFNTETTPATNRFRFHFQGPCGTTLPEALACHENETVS
Regarding `Cc1cccc(OC(=O)c2sc3ncn(C)c(=O)c3c2C)c1`, the inhibition was 6.38%.
The same measure for `Cc1cccc(CN(C)C[C@H]2OCc3cn(nn3)CCCC(=O)N([C@@H](C)CO)C[C@H]2C)c1`: -2.48%; for `CCN(c1ccccc1)S(=O)(=O)c1ccc(OCC(=O)N2CCCC2)cc1`: -0.147%.
Turning to `C[C@@H]1CN([C@H](C)CO)C(=O)c2cccc(NS(C)(=O)=O)c2O[C@@H]1CN(C)S(=O)(=O)c1cccs1`, the inhibition was 1.65%.
For `Cc1ccccc1NC(=O)c1cnn(-c2ccccc2)c1NC(=O)c1ccco1`, the inhibition is 3.74%.
With `C[C@H]1CCCCO[C@H](CN(C)C(=O)Nc2ccccc2)[C@@H](C)CN([C@@H](C)CO)C(=O)c2cc(NC(=O)Nc3ccc4c(c3)OCO4)ccc2O1`, the inhibition was 11.6%.
`O=[N+]([O-])c1ccc2c(c1)Nc1nc3ccccc3nc1N2`: the inhibition was 1.03%.
Regarding `O=C(C[C@@H]1CC[C@@H]2[C@H](COC[C@H](O)CN2Cc2cccc(C(F)(F)F)c2)O1)NCc1ccc(F)cc1`, the inhibition was 16.6% (active).
With `Cc1c(C(=O)NCC2CCCO2)sc2nc(-c3ccccc3)cn12` (configuration not stated), the inhibition was -9.93%.
For the compound `C[C@@H]1CN([C@H](C)CO)C(=O)Cc2cc(NC(=O)Cc3ccccc3)ccc2O[C@H]1CN(C)Cc1ccc(Oc2ccccc2)cc1`, the inhibition was 11.3%.
With `Cc1c(C(N)=O)sc2ncn(CCOc3ccccc3)c(=O)c12`, the inhibition was 25.5% (active).
On to `CCOC(=O)c1c(NC(=O)C2(C)Cc3ccccc3C(=O)O2)sc2c1CCCC2` (configuration not stated), for which the inhibition was -3.61%.
In the case of `O=C(C[C@@H]1CC[C@@H]2[C@H](COC[C@H](O)CN2S(=O)(=O)c2ccccc2)O1)N[C@H]1CCN(Cc2ccccc2)C1`, the inhibition was -3.32%.
`OC[C@@H]1CN(Cc2cccs2)C[C@H](n2cnc3c(Nc4ccccc4)ncnc32)O1`: the inhibition was 19.4% (active).
Take `O=C(CN1CCOCC1)N1CCCCN2[C@H](CO)[C@H](c3ccc(-c4ccccc4)cc3)[C@@H]2C1`: the inhibition was -2.91%.
Consider `Cc1ccc(S(=O)(=O)N2C[C@@H]3CCCC[C@@H]3[C@@H](C)[C@H]2c2cn(Cc3ccccc3)c3ccc(F)cc23)cc1`, for which the inhibition was 26.5% (active).
As for `COc1ccccc1NC(=O)N[C@H]1C=C[C@H](CC(=O)N[C@@H](C)c2ccccc2)O[C@H]1CO`, the inhibition is -1.94%.
Consider `COc1ccc(C2C3=C(CCCC3=O)N(CC(=O)O)C3=C2C(=O)CCC3)cc1`, for which the inhibition was -6.31%.
On to `CC(=O)Nc1ccc(CNc2nc(NCCN(C)C)nc3cc(-c4ccccc4)sc23)cc1`, for which the inhibition is 2.52%.
In the case of `N#Cc1ccc(-c2ccc([C@@H]3[C@H]4CNC[C@@H]3N4Cc3cc(F)ccc3F)cc2)cc1`, the inhibition was -3.56%.
For `CCCNC(=O)C[C@H]1CC[C@H]2[C@@H](COC[C@@H](O)CN2C(=O)Nc2ccc(Cl)c(Cl)c2)O1`, the inhibition is 3.46%.
Take `O=C(c1cccs1)N(Cc1cc2ccccc2[nH]c1=O)CC1CCCO1` (configuration not stated): the inhibition was 0.632%.
With `CN1C(=O)c2cc(NC(=O)c3cscn3)ccc2OC[C@@H]2O[C@H](CC(=O)N3CCCCC3)CC[C@H]21` the figure was 10.6%; with `C[C@H]1CN([C@@H](C)CO)C(=O)c2c(c3ccccc3n2C)-c2ccccc2CO[C@H]1CN(C)S(=O)(=O)c1ccc(C#N)cc1`, 3.54%.
Turning to `O=C(COC(=O)c1ccc(O)cc1O)c1ccc2c(c1)OCCO2`, the inhibition is 19.1% (active).
Consider `Cc1ccc(F)cc1S(=O)(=O)N[C@@H]1CCN(Cc2ccc(-c3ccccc3)cc2)C1`, for which the inhibition was 4.54%.
Consider `COc1ccc(S(=O)(=O)Nc2ccc3c(c2)C(=O)N([C@@H](C)CO)C[C@H](C)[C@@H](CN(C)S(=O)(=O)c2ccc(F)cc2)OCCCC[C@H](C)O3)cc1`, for which the inhibition was 3.5%.
For the compound `Cn1nnnc1SCC(=O)Nc1sccc1C(N)=O`, the inhibition is -1.15%.
Regarding `COc1ccc(NC(=O)N(C)C[C@H]2OCc3ccccc3-c3ccccc3C(=O)N([C@H](C)CO)C[C@@H]2C)cc1`, the inhibition is 1.71%.
As for `O=C(C[C@H]1CC[C@H]2[C@@H](COC[C@@H](O)CN2Cc2cccc(C(F)(F)F)c2)O1)NCc1ccncc1`, the inhibition is 2.67%.
Turning to `CO[C@H]1CN(C)C(=O)c2cc(NC(=O)c3cnccn3)ccc2OC[C@@H](C)N(CC2CC2)C[C@@H]1C`, the inhibition is 0.994%.
Take `Cc1ccc2nc(CN(C)C(=O)[C@@H](Cc3ccccc3)NC(=O)[C@H]3O[C@@H](n4ccc(=O)[nH]c4=O)[C@H](O)[C@@H]3O)[nH]c2c1`: the inhibition is 0.009%.
The same measure for `O=S(=O)(NC1CC1)c1ccc2c3c(cccc13)CC2`: -2.65%; for `COc1ccccc1C(=O)NCc1nnc(SC(C)C(=O)Nc2nccs2)n1C` (configuration not stated): -2%.
Take `COCC#Cc1ccc2c(c1)O[C@@H](CN(C)S(C)(=O)=O)[C@H](C)CN([C@H](C)CO)S2(=O)=O`: the inhibition is -0.381%.
The same measure for `CCc1nnc(NS(=O)(=O)c2ccc(NC(=O)c3cccc(OC(F)(F)C(F)F)c3)cc2)s1`: -3.94%.
Regarding `C[C@H](CO)N1C[C@H](C)[C@H](CN(C)Cc2ccc(Oc3ccccc3)cc2)Oc2c(NC(=O)CCCCCC(=O)Nc3ccccc3N)cccc2C1=O`, the inhibition is 10.2%.
The same measure for `COc1ccccc1S(=O)(=O)N(C)C[C@H]1Oc2cc(C#CCC3CCCC3)ccc2S(=O)(=O)N([C@@H](C)CO)C[C@H]1C`: 16.1% (active); for `COc1ccc(NC(=O)N[C@H]2CC[C@H](CCn3cc(-c4ccccc4F)nn3)O[C@H]2CO)cc1`: -0.072%.
The same measure for `Nc1[nH]c(C(=O)c2ccccc2)c(-c2ccc(Cl)cc2Cl)c1C(=O)c1ccccc1`: 1.08%; for `COC(OC)c1ccnc(SCc2ccccc2Cl)n1`: 65.6% (active); for `O=C(Cc1ccc([N+](=O)[O-])cc1)NCCS(=O)(=O)N1CCN(c2ccccc2)CC1`: -5.2%.

A word on the inhibition: it is the change of the read-out against control, counted positive when it falls.
